Inconclusive results are not listed. The source made the active and inactive calls. The call rests on the fitted dose curve; in most records, active means well fitted cell-killing curve with a large enough effect; inconclusive means small, poorly fitted or top-dose-only effect, or effect the other way; inactive means no such curve, though single readings can be large or run the other way.
How the values were obtained:
[1] = Quantitative High-Throughput drug screen in 47 multiple myeloma cell lines against the NCATS MIPE library collection: OPM1_PLB cell viability assay (AID 1918989); further: nearly all actives have a fitted effect of over 40% in size
Outline: (§1)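 Viability after 48 h drug exposure was measured as ATP-dependent luminescence. Cells, 500 per well, sat at 37 °C under 5% CO2; DMSO wells set 100%, media-only wells 0%.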

[2] = Quantitative High-Throughput drug screen in 47 multiple myeloma cell lines against the NCATS MIPE library collection: SKMM1_PLB cell viability assay (AID 1919863); details: SKMM1 myeloma viability, CellTiter-Glo ATP, 48 h; viability: hits give low values; further: nearly all actives have a fitted effect of over 35% in size
Outline: as §1

[3] = Quantitative High-Throughput drug screen in 47 multiple myeloma cell lines against the NCATS MIPE library collection: U266_ATCC cell viability assay (AID 1919864); further: nearly all actives have a fitted effect of over 35% in size
Outline: as §1

[4] = Quantitative High-Throughput drug screen in 47 multiple myeloma cell lines against the NCATS MIPE library collection: XG1_PLB cell viability assay (AID 1919866); further: nearly all actives have a fitted effect of over 35% in size
Outline: as §1

[5] = Quantitative High-Throughput drug screen in 47 multiple myeloma cell lines against the NCATS MIPE library collection: VP6_DJ cell viability assay (AID 1919867); further: nearly all actives have a fitted effect of over 40% in size
Outline: as §1

[6] = Quantitative High-Throughput drug screen in 47 multiple myeloma cell lines against the NCATS MIPE library collection: UTMC2_PLB cell viability assay (AID 1919868); details: CellTiter-Glo ATP luminescence, 48 h; viability (% of DMSO control): at 45.8 µM (top of the series); further: nearly all actives have a fitted effect of over 55% in size
Outline: as §1

[7] = Quantitative High-Throughput drug screen in 47 multiple myeloma cell lines against the NCATS MIPE library collection: PE2_PLB cell viability assay (AID 1919869); further: nearly all actives have a fitted effect of over 35% in size
Outline: as §1

[8] = Quantitative High-Throughput drug screen in 47 multiple myeloma cell lines against the NCATS MIPE library collection: PCM6_Riken cell viability assay (AID 1919870); further: nearly all actives have a fitted effect of over 30% in size
Outline: as §1

[9] = Quantitative High-Throughput drug screen in 47 multiple myeloma cell lines against the NCATS MIPE library collection: RPMI8226_ATCC cell viability assay (AID 1919871); further: nearly all actives have a fitted effect of over 30% in size
Outline: as §1

[10] = Quantitative High-Throughput drug screen in 47 multiple myeloma cell lines against the NCATS MIPE library collection: OPM2_DSMZ cell viability assay (AID 1919872); further: nearly all actives have a fitted effect of over 30% in size
Outline: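 Myeloma cell lines, 500 cells per well, exposed to MIPE 4.0 library compounds for 48 h at 37C, 5% CO2. Viability from ATP by CellTiter-Glo luminescence; normalised to DMSO (100%) and media-only (0%) wells.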

[11] = Quantitative High-Throughput drug screen in 47 multiple myeloma cell lines against the NCATS MIPE library collection: KMS11_JCRBsus cell viability assay (AID 1919873); further: nearly all actives have a fitted effect of over 50% in size
Outline: as §1

[12] = Quantitative High-Throughput drug screen in 47 multiple myeloma cell lines against the NCATS MIPE library collection: KMS28BM_JCRB cell viability assay (AID 1919874); further: nearly all actives have a fitted effect of over 35% in size
Outline: as §1

[13] = Quantitative High-Throughput drug screen in 47 multiple myeloma cell lines against the NCATS MIPE library collection: XG6_PLB cell viability assay (AID 1919865); further: nearly all actives have a fitted effect of over 40% in size
Outline: as §1
Potency means the concentration at half of the fitted maximal effect.

O=C(CCCCCCC(=O)Nc1ccccc1)NO
active: Potency [1] 1.32 µM | Potency [2] 3.72 µM | Potency [3] 5.9 µM | Potency [4] 2.96 µM | Potency [5] 0.833 µM | Potency [6] 0.662 µM | Potency [7] 3.32 µM | Potency [8] 3.32 µM | Potency [9] 4.69 µM | Potency [10] 4.69 µM | Potency [11] 2.64 µM | Potency [12] 2.09 µM

CC(C)(C)OC(=O)N[C@H]1CCCCCC=C[C@@H]2C[C@@]2(C(=O)NS(=O)(=O)C2CC2)NC(=O)[C@@H]2C[C@@H](OC(=O)N3Cc4cccc(F)c4C3)CN2C1=O
inactive: Potency [1] | viability [2] 123% | Potency [3] | Potency [13] | Potency [5] | Potency [7] | Potency [9] | Potency [10] | Potency [11] | Potency [12]

CC(C)C(C)C=CC(C)C1CCC2C3=CC=C4CC(O)CCC4(C)C3CCC21C (configuration not stated)
inactive: Potency [1] | viability [2] 135% | Potency [13] | Potency [5] | Potency [6] | Potency [7] | Potency [8] | Potency [9] | Potency [10] | Potency [11]

CCn1cc(C(=O)O)c(=O)c2ccc(C)nc21
inactive: Potency [1] | viability [2] 130% | Potency [13] | Potency [7] | Potency [8] | Potency [9] | Potency [10]

COc1cc2ncnc(-n3nc(-c4ccccn4)nc3N)c2cc1OC
active: Potency [1] 11.8 µM | Potency [2] 0.662 µM | Potency [13] 1.05 µM | Potency [5] 6.62 µM | Potency [6] 3.32 µM | Potency [7] 3.72 µM | Potency [8] 4.69 µM
inactive: Potency [10] | Potency [11] | Potency [12]

Cc1cnc(C(=O)O)c[n+]1[O-]
inactive: Potency [1] | Potency [3] | Potency [13] | Potency [4] | Potency [6] | Potency [7] | Potency [8] | Potency [11] | Potency [12]

COc1ccc(C2Sc3ccccc3N(CCN(C)C)C(=O)C2OC(C)=O)cc1 (configuration not stated)
inactive: Potency [1] | Potency [13] | Potency [5] | Potency [7] | Potency [8] | Potency [9] | Potency [10] | Potency [11] | Potency [12]
active: Potency [3] 16.6 µM | Potency [6] 16.6 µM

CO[C@H]1C[C@@H]2CC[C@@H](C)[C@@](O)(O2)C(=O)C(=O)N2CCCC[C@@H]2C(=O)O[C@H]([C@H](C)C[C@@H]2CC[C@H](OCCO)[C@H](OC)C2)CC(=O)[C@H](C)C=C(C)[C@@H](O)[C@@H](OC)C(=O)[C@H](C)C[C@H](C)C=CC=CC=C1C
active: Potency [1] 1.05 µM | Potency [6] 0.235 µM | Potency [7] 1.48 µM
inactive: viability [2] 66.8%

Cc1ccc([C@@H]2O[C@H](CO)[C@@H](O)[C@H](O)[C@@H]2O)cc1Cc1ccc(-c2ccc(F)cc2)s1
active: Potency [1] 20.9 µM | Potency [7] 18.7 µM | Potency [11] 23.5 µM
inactive: viability [2] 118% | Potency [6]

CC(=NNC(=S)N1CCC1)c1ccccn1
active: Potency [1] 0.0037 µM | Potency [2] 0.0059 µM | Potency [9] 0.0042 µM | Potency [10] 0.0074 µM | Potency [11] 0.0033 µM | Potency [12] 0.0083 µM
inactive: Potency [6] | Potency [7]

COc1ccc2cc(-c3nc(-c4ccc(S(C)=O)cc4)[nH]c3-c3ccncc3)ccc2c1 (configuration not stated)
active: Potency [1] 20.9 µM | Potency [4] 23.5 µM | Potency [7] 14.8 µM | Potency [11] 23.5 µM
inactive: viability [2] 106% | Potency [10]

CC(C)n1cnc2c(NCCCCCCNC(=O)OC(C)(C)C)nc(NCCO)nc21
active: Potency [1] 20.9 µM | Potency [3] 9.35 µM | Potency [13] 26.4 µM | Potency [4] 23.5 µM | Potency [8] 16.6 µM

C[C@H](NC(=O)C(=O)Nc1ccccc1C(C)(C)C)C(=O)N[C@@H](CC(=O)O)C(=O)COc1c(F)c(F)cc(F)c1F
inactive: Potency [1] | Potency [4] | Potency [5] | Potency [7] | Potency [12]
active: Potency [2] 16.6 µM | Potency [9] 14.8 µM

O=C1NC(=O)C(=Cc2ccc3nccnc3c2)S1
active: Potency [1] 6.45 µM | Potency [2] 6.45 µM | Potency [4] 6.45 µM | Potency [5] 4.57 µM | Potency [6] 3.63 µM | Potency [12] 7.24 µM
inactive: Potency [10]

Clc1ccc(-c2nc3sccn3c2C=NOCc2ccc(Cl)c(Cl)c2)cc1
inactive: Potency [1] | viability [2] 102% | Potency [5] | Potency [6] | Potency [7] | Potency [10] | Potency [11] | Potency [12]

CCS(=O)(=O)N1CC(CC#N)(n2cc(-c3ncnc4[nH]ccc34)cn2)C1
active: Potency [1] 20.9 µM | Potency [3] 23.5 µM | Potency [13] 2.09 µM | Potency [4] 0.332 µM | Potency [8] 5.9 µM | Potency [12] 23.5 µM

O=C(Nc1cc(Cl)cc2c1[nH]c1cnccc12)c1cccnc1
inactive: Potency [1] | Potency [10] | Potency [11]
active: Potency [3] 20.9 µM | Potency [13] 2.64 µM | Potency [4] 5.26 µM | Potency [5] 7.43 µM

Reference: PubChem BioAssay (NCATS)
